# Hits are enriched below; roughly 4% of the tested compounds scored in any of these assays.
# D1 ag: human D1 receptor agonism; P21728; HEK293 T-REx D1 cells, calcium flux, agonist mode; activation, % at 2 µM; 360,000 compounds, 1% hits; note: 0% is about no effect
# Target sequence (P21728 whole entry, looked up): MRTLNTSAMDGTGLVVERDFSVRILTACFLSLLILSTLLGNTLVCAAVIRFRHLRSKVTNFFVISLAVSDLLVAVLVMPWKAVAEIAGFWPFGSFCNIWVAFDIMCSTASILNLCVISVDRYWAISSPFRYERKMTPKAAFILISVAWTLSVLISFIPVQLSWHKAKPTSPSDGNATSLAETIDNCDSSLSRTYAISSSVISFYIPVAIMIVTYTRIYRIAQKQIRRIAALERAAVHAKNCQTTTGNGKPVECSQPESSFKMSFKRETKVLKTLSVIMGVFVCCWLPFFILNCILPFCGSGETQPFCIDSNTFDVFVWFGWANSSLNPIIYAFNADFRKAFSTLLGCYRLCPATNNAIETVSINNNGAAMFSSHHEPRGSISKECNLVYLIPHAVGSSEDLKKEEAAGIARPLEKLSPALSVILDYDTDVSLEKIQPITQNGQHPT
#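 Tetracycline-induced HEK293 TREx D1 cells, force-coupled to calcium signalling, were dye-loaded with a no-wash calcium kit. Compound was pin-added after a 10 s baseline. Fluorescence was read kinetically at 1 cycle/s for 180 s, with calcium rises flagged as agonism.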
# TRHR ag: TRH receptor (human) agonism; TRHR cells, calcium flux fluo-8, FDSS agonist mode; activation, % at 2 µM; 360,000 compounds, 0.18% hits; note: 0% is about no effect
#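 Read-out: compound-evoked intracellular calcium rise in TRHR cells, fluo-8 dye, kinetic FDSS fluorescence at 1 s/cycle following a 10-cycle baseline. Cells cultured overnight before dye loading (30 min–1.5 h, RT).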
# D1 PAM: human D1 dopamine receptor positive modulation. P21728. HEK293 TREx D1 cells, calcium flux, dopamine EC20 potentiation. potentiation, % at 10 µM. 360,000 compounds, 0.036% hits; in the data active = potentiation above about 30%; note: 0% is about no effect
# TRHR PAM: allosteric enhancers of human TRH receptor. TRHR cells, fluo-8 calcium fluorescence, EC20 TRH enhancement. enhancement, % at 2 µM. AID 493056. P34981. 360,000 compounds, 0.66% hits; in the data active = enhancement above about 30%; note: 0% is about no effect
#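 TRHR-expressing cells loaded with fluo-8 calcium dye were read kinetically (ex 480/em 530) during compound addition, then stimulated with an EC20 of TRH (10 nM final). Enhancement of the Gq-mediated intracellular calcium response was scored.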
# D1 antagonist: blocks dopamine activation of the human D1 receptor; P21728; 360,000 compounds, 3.2% hits; activity change, negative = inhibition, % at 10 µM; HEK293 TREx D1 cells, calcium flux, dopamine EC80; active compounds read low; in the data active = activity change below about -30%; note: % is set by controls: 0 for no effect and ±100 for the full control effect
#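 Calcium flux readout: force-coupled, inducible Hek293 Trex D1 line, cells induced overnight at 30 C with tetracycline, dye-loaded 30–90 min at RT. Antagonism scored against EC80 dopamine challenge given 180 s after compound.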
# GRP78 ERSR act: inducers of ER stress response in human glioma cells. U87-MG GRP78 promoter luciferase reporter, 16 h. Potency, µM, without a hit: at the highest dose activation, actives largely listed as activators. 420,000 compounds, 0.02% hits. AID 602332; active = well fitted activation curve with a large enough effect; note: potency is the fitted concentration of half-maximal effect; series mostly up to about 76 µM; % of control where 0% means no effect; nearly all actives have a fitted effect of over 35% in size
#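 Stably transfected U87-MG human glioma cells carrying a GRP78-based luminescent sensor were seeded at 1000 cells/well, pin-dosed with compounds and incubated 16 h. Luciferase reagent was then added, and end-point luminescence was read after 10 min at room temperature.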
# Starred values were filed as active, the others as inactive; nt = no result shown; ! = a repeat was not active. Cut-off read from the data, not from the text of the source, unless noted: active = activation above about 30%; inactive = the rest.
SMILES,D1 ag,TRHR ag,D1 PAM,TRHR PAM,D1 antagonist,GRP78 ERSR act
COc1ccc(CNC(=O)CSc2nc3ccc(N)cc3s2)cc1,0.1,42.2*,-1.4,11.6,-31.9*,-5.9%
O=C(O)CCCn1cc(NC(=O)COc2ccccc2F)cn1,8.5,-1.5,1.1,1.1,-39.0*!,-2.0%
CNc1ccc(/C=C2\C=Cc3ccccc32)cc1OC,nt,nt,nt,nt,nt,6.5%
Cc1cccc(-n2c(SCC(=O)N3CCN(c4ccccn4)CC3)nnc2N2CCOCC2)c1,3.5,0.4,-0.7,4.6,6.7,-7.3%
CC(OC(=O)/C=C/c1ccco1)C(=O)NC1CCCCC1 (stereo unspecified),nt,nt,nt,nt,nt,-3.7%
CCNC(=S)N(Cc1cc2cc(C)cc(C)c2[nH]c1=O)C1CCCC1,-0.3,-0.1,-3.6,5.4,-47.1*,4.8%
CC(C)Oc1ccc(C(=O)Nc2ccc([N+](=O)[O-])cc2)cc1,36.3*,0.5,-8.9,-2.9,-15.3,1.2%
COc1ccc(CN2CCN(Cc3cccc(OC)c3)C(CCO)C2)cc1 (stereo unspecified),0.5,0.1,1.1,3.3,1.6,-6.4%
COc1cc(OC)cc(C(=O)NC(=S)N2CCCCCC2)c1,2.1,-0.2,-1.1,2.6,-3.4,-1.3%
CCOC(=O)Nc1ccc2c(c1)N(C(=O)CCN(CC)CC)c1ccccc1S2=O (stereo unspecified),1.5,0.8,-1.9,2.2,12.1,-12.8%
Cc1ccc2nc(CN3CCN(C(=O)Nc4ccc(C)c(F)c4)CC3)oc2c1,0.7,-1.2,0.3,-5.2,-5.7,4.5%
Cc1cccc(C(=O)N2CCCC(Nc3ccc(F)c(F)c3)C2)n1 (stereo unspecified),4.8,0.0,-3.9,-3.0,-1.6,-1.0%
CC(=O)Nc1ccc(Nc2nc(Nc3ccc(Cl)cc3)nc(N3CCOCC3)n2)cc1,nt,nt,nt,nt,nt,-2.8%
CC(C)(C)C1CCC(OCC(O)CN2CCCC2)CC1 (stereo unspecified),33.2*,-0.2,4.8,7.6,8.8,-1.3%
CC(C)(C)OC(=O)NCC(=O)NNC(=O)c1cc2ccccc2[nH]1,1.0,1.4,1.6,-1.6,-58.6*,nt
CCOC(=O)C(Cc1ccc(OC)c([N+](=O)[O-])c1)NC(=O)CCC(=O)Nc1ccc(OC)cc1 (stereo unspecified),1.1,0.1,-3.1,3.7,6.3,-1.2%
COc1ccc(CN2C3CCC2CC(NC(=O)c2cccc(F)c2)C3)cc1 (stereo unspecified),8.1,0.4,-10.7,-10.4,-25.5,-1.2%
CCc1ccc([C@H]2C(C(=O)O)=C[C@@H](CC3CCCC3)N2S(=O)(=O)c2ccc(C)cc2)cc1,nt,nt,nt,nt,nt,0.6%
CCCn1nnc(NC(=O)/C=C/c2ccc(C(C)C)cc2)n1,38.3*,-0.5,-9.3,3.0,-18.9,3.3%
O=C(Nc1c(C(=O)N2CCN(c3ccc(F)cc3)CC2)oc2ccccc12)c1c(F)cccc1F,2.1,-2.2,-5.0,22.8,-59.4*,-0.8%
COc1ccc(-c2nc3cnc(N4CCOCC4)nc3n(-c3ccc(OC)cc3)c2=O)cc1,nt,nt,nt,nt,nt,-3.9%
CCOC(=O)C1CCCN(C(=O)c2cc3cc(Br)ccc3oc2=O)C1 (stereo unspecified),1.4,-2.1,1.6,30.7*,-26.4,-2.7%
C=CCC[C@H](Cc1ccc(F)cc1)C(=O)OC[C@@H](Cc1c[nH]c2ccccc12)NC(=O)[C@H](CC=C)CC(=O)N(CCO)Cc1ccccc1,nt,nt,nt,nt,nt,-4.3%
COc1ccc(NC(=O)c2ccc(NC(=O)c3cccs3)cc2)cc1,4.9,0.7,-2.0,7.0,-16.9,-2.8%
COC(=O)c1ccccc1NC(=S)NC(=O)C1CCCCC1,2.5,0.2,-8.3,2.0,-64.5*,-3.5%
SMILES,D1 ag,TRHR ag,D1 PAM,TRHR PAM,D1 antagonist,GRP78 ERSR act
CC(C)[C@H](NC(=O)C1CCN(S(=O)(=O)c2ccccc2)CC1)C(=O)NCc1ccccc1,2.2,0.0,-2.9,-6.2,-44.7*,1.5%
Cc1[nH]c2ccccc2c1C(=O)CN1C(=O)C(=O)N(CCC2=CCCCC2)C1=O,-0.1,0.3,-0.3,1.8,-31.6*,-6.7%
CC1(C(=O)NCc2ccc(Cl)c(Cl)c2)Oc2cccnc2NC1=O (stereo unspecified),31.6*,5.8,-5.8,6.3,-21.7,-3.2%
COc1ccccc1C1CN(Cc2c(C)nn(C)c2Cl)Cc2ccccc2O1 (stereo unspecified),nt,nt,nt,nt,nt,-5.4%
O=C1/C(=C/c2ccc(O)c(O)c2)Oc2cc(O)ccc21,45.8*,10.8,-5.7,-3.7,12.4,12.5%
COc1cccc(CN2CCN(Cc3cc4ccccc4[nH]3)CC2CCO)c1 (stereo unspecified),72.1*,15.4,-1.2,-17.1,-48.9*,0.3%
CCOc1cc(OCC)cc(C(=O)Nc2cccc(-c3nc4ccccc4[nH]3)c2)c1,1.3,1.1,-3.1,1.4,-37.9*,-10.3%
O=[N+]([O-])c1cc(Br)c2nsnc2c1N1CCOCC1,0.9,14.0,-7.2,-2.6,-44.5*,-2.8%
CCCCCCCCCCCCC/C=C/[C@@H](O)[C@H](CO)NC(=O)CCCCC,nt,nt,nt,nt,nt,1.3%
COC(=O)c1cnc(Oc2ccc(NC(=O)NC(=O)c3c(F)cccc3F)cc2)cc1C(F)(F)F,4.6,1.2,-4.8,3.2,-3.1,-4.1%
CC/C(=C\c1ccc(C(=O)OC)cc1)c1cc(OC)cc2oc3ccccc3c12,nt,nt,nt,nt,nt,-1.0%
COc1ccccc1CNC(=O)CCCn1c(=O)c2ccccc2n(Cc2ccccc2C#N)c1=O,-1.9,-2.2,2.2,-2.3,-23.8,-0.8%
COc1cn(CC(=O)Nc2ccc(C)cc2)c(CN2CCCCC2)cc1=O,2.9,0.0,-1.6,2.4,-45.8*,-1.1%
Cc1ccc(CNc2c(C=O)c(=O)[nH]c3ccccc23)cc1,5.7,-0.3,-2.0,10.5,-50.7*,-1.7%
COc1ccc(C2C=C(c3ccc(Cl)c(Cl)c3)Nc3ncnn32)cc1 (stereo unspecified),48.3*,8.4,-3.0,3.6,5.3,1.5%
CCCc1c(C(=O)Nc2ccc(F)cc2C)cnn1-c1ccccc1,4.8,-0.6,-10.9,-0.5,-23.8,-2.1%
CN(C(=O)COC(=O)C1CCN(S(=O)(=O)c2c(Cl)cccc2Cl)CC1)c1ccccc1,18.3,0.7,-2.2,-3.5,-31.9*,-2.1%
CCC(=O)N1c2ccccc2CC1C(=O)NCc1ccc(N(C)C)cc1 (stereo unspecified),-0.2,0.5,0.2,-9.0,-7.4,-3.9%
COC(=O)c1ccccc1Oc1ccc(NC(=O)c2ccco2)cc1,3.0,-0.3,-6.5,3.4,-37.2*,0.1%
Cc1cccc(Cn2c(C)nc3ccc([N+](=O)[O-])cc3c2=O)c1,10.5,0.6,-2.8,-13.6,-33.4*,-0.5%
COc1ccc(NC(=O)/C(C#N)=C/c2ccc(C)o2)cc1,-1.6,-1.7,-0.2,7.9,-13.5,-2.4%
COc1ccc(CCNC(=O)C2CCN(S(=O)(=O)c3ccc(OC)c(OC)c3)CC2)cc1OC,0.5,-0.2,-1.7,6.6,-7.9,-2.6%
O=c1[nH]c2ccccc2nc1/C=C/c1ccccc1,3.8,2.1,-6.0,1.2,-6.6,11.3%
CN1CCc2c(sc3c2C(=O)NC(c2ccc(C(C)(C)C)cc2)N3)C1 (stereo unspecified),37.3*,9.3,2.6,0.4,2.5,-2.7%

# Bioassay records as filed in PubChem.
